Assay results taken from PubChem BioAssay AID1626 (SRMLSC, 2009).
The campaign covered roughly 220,000 compounds. About 2,000 (0.91%) were called active. About 2% were inconclusive and are not listed. These entries were drawn from the full list. Entries with a potency or affinity are not part of this list. A number with no mark means an inactive call. Rule as the data show it: inconclusive = inhibition above about 80% without an active follow-up result; inactive = below that; test concentration not stated here.

Experiment: M. tuberculosis H37Rv growth inhibitors, H37Rv strain (AID 1626);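 also: bacteria incubated seven days before Alamar blue readout; 0% = bacteria only wells and 100% = bacteria with antibiotic wells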
Details: active compounds read high, concentration not given here

Row | Compound | inhibition [%]
1 | CN(Cc1ccccc1)S(=O)(=O)c1ccc(NS(C)(=O)=O)cc1 | -4.2
2 | CC(=O)Nc1cc(Br)ccc1O | 3.76
3 | CN(Cc1ccccc1)C(=O)c1cc2ccccc2o1 | 6.83
4 | CCOc1cc(C(=O)Nc2ccc(F)cc2)cc(Br)c1OC | 9.07
5 | CCN(CC)c1ccc(/C=N/OCC(=O)N2CCCc3ccccc32)cc1 | 1.23
6 | CNc1c([N+](=O)[O-])cnn1-c1ccccc1Cl | 4.21
7 | Cc1ccccc1-c1cnn(-c2cccc([N+](=O)[O-])c2)c1N | 5.3
8 | O=C(CSc1nnc(NC(=O)Cc2ccccc2)s1)NCc1ccco1 | -1.92
9 | O=C(O)c1sccc1S(=O)(=O)c1ccccc1 | -0.34
10 | Cn1nccc1C(=O)Oc1ccc(/C=N/NC(=O)c2ccccc2O)cc1 | -6.68
11 | Cc1nnc(Cl)c2nn(-c3ccccc3)c(C)c12 | -0.17
12 | Cc1ccc(CSc2nnc(CCNC(=O)OC(C)(C)C)o2)cc1 | 7.99
13 | CC(C)(C)OC(=O)NCCCCCc1nnc(SCc2ccc(F)cc2)o1 | 60.9
14 | Cc1cccc(CSc2nnc(CCNC(=O)OC(C)(C)C)o2)c1 | 15
15 | CC(C)(C)OC(=O)NCCCCCc1nnc(SCc2cccc(F)c2)o1 | 75
16 | O=S(=O)(NC1CCCc2ccccc21)c1cnc[nH]1 (configuration not stated) | 1.01
17 | Nc1ccccc1C(=O)OCC(=O)c1ccc2c(c1)OCCO2 | -1.04
18 | O=C(COC(=O)c1cccs1)c1ccc2ccccc2c1 | 7
19 | Nc1nc(N)c(N=Nc2ccc(SCC(=O)O)cc2)c(=O)[nH]1 | -4.15
20 | CN(C)S(=O)(=O)N(CC(=O)NCCSCc1ccccc1)c1ccccc1 | 22.6
21 | Cc1ccc(CN2CCN(Cc3ccncc3)CC2CCO)o1 (configuration not stated) | -0.74
22 | CCN(CC)CCOC(=O)c1ccc([N+](=O)[O-])cc1 | 1.65
23 | O=C1c2ccccc2C(=O)N1c1ccc(Cl)cc1 | -5.9
24 | Cc1ccc(N2C(=O)C3C(c4ccccc4)(C2=O)C3(c2ccccc2)c2ccccc2)cc1 (configuration not stated) | 7.89
25 | CCc1ccccc1N1C(=O)c2cccc3c(N4CCOCC4)c([N+](=O)[O-])cc(c23)C1=O | 7.95
26 | Cc1cccc(N2C(=O)c3cccc4c(N5CCCCC5)c([N+](=O)[O-])cc(c34)C2=O)c1C | 9.67
27 | COCCNS(=O)(=O)c1cc(-c2nn(C)c(=O)c3ccccc23)ccc1C | -0.86
